Inconclusive results are not listed. Calls of active or inactive are those of the source. How the source made its calls, unless noted: active means hit-call score of the fitted dose curve at least 0.9, where 1 is the maximum; inactive means score below 0.9.
Columns and labels:
[1] = ATG_PXRE_CIS: Attagene CIS-FACTORIAL HepG2 Assay for human Pregnane X Receptor Element (PXRE) (AID 2282957); details: HepG2 Attagene CIS-FACTORIAL PXRE reporter, mRNA; actives raise or lower the signal
In short: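 Transiently transfected HepG2 cells were dosed and incubated for 24 h. RNA was then isolated, DNase-treated, reverse-transcribed and reporter sequences amplified. Labeled, HpaI-digested fragments were quantified by capillary electrophoresis against DMSO.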

[2] = ATG_RORE_CIS: Attagene CIS-FACTORIAL HepG2 Assay for human RAR-related Orphan Receptor Element (RORE) (AID 2282959); details: HepG2 Attagene cis-factorial RORE reporter, mRNA; actives raise or lower the signal
In short: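 Endogenous factor activity at a cis response element is read as reporter transcript levels in HepG2 cells, 24 h post-dose. Transcripts are quantified by RT-PCR with capillary electrophoresis, and data fitted in both directions against DMSO.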

[3] = ATG_Sox_CIS: Attagene CIS-FACTORIAL HepG2 Assay for human SRY-box transcription factor (SOX) (AID 2282960); details: HepG2 Attagene cis-factorial SOX reporter, mRNA; actives raise or lower the signal
In short: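 Measures mRNA induction of a SOX1-associated reporter in HepG2 after 24 h dosing. Fluorescently labelled RT-PCR fragments are separated by capillary electrophoresis, and gain or loss relative to DMSO control is fitted.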

[4] = target: Transcription factor Sp1 (Homo sapiens) (UniProt P08047); test: ATG_Sp1_CIS: Attagene CIS-FACTORIAL HepG2 Assay for human Specificity Protein 1 (Sp1) (AID 2282961); details: HepG2 Sp1 cis-reporter transcription, actives raise or lower the signal
In short: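 Cells: HepG2, transiently transfected with cis-regulated multiplexed reporters. Exposure: 24 h. Detection: reporter transcripts amplified, fluorescently labeled, restriction-digested and sized by capillary electrophoresis. Analysis: bidirectional fit relative to DMSO.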

[5] = ATG_SREBP_CIS: Attagene CIS-FACTORIAL HepG2 Assay for human Sterol Regulatory Element Binding (SREBP) (AID 2282962); details: HepG2 Attagene cis-factorial SREBP reporter, mRNA; actives raise or lower the signal
In short: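 HepG2 cells transiently transfected with multiplexed cis-promoter reporter units sensing endogenous transcription factors; reporter mRNA measured 24 h after dosing by RT-PCR, 6-FAM labeling, HpaI digestion and capillary electrophoresis. Bidirectional fit versus DMSO.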

[6] = target: Signal transducer and activator of transcription 3 (Homo sapiens) (UniProt P40763); test: ATG_STAT3_CIS: Attagene CIS-FACTORIAL HepG2 Assay for human Signal Transducer and Activator of Transcription 3 (STAT3) (AID 2282963); details: HepG2, Attagene cis-factorial STAT3 reporter transcription; actives raise or lower the signal
In short: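 Endogenous STAT3-responsive cis-element activity was read in transiently transfected HepG2 cells after 24 h treatment. Reporter transcripts were quantified via RT-PCR and capillary electrophoresis, with DMSO as negative control and bidirectional curve fitting.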

[7] = ATG_TA_CIS: Attagene CIS-FACTORIAL HepG2 Assay for human TA Basal Promoter (AID 2282964); details: HepG2 Attagene CIS-factorial TA basal promoter reporter; actives raise or lower the signal
In short: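 Cis-factorial format in HepG2: reporters report endogenous factors, not chimeric Gal4 fusions. After 24 h treatment, reporter transcripts were measured by RT-PCR-capillary electrophoresis fluorescence, analysed bidirectionally versus DMSO.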

[8] = ATG_TAL_CIS: Attagene CIS-FACTORIAL HepG2 Assay for human TAL Basal Promoter (AID 2282966); details: HepG2 Attagene cis-factorial TAL promoter reporter; actives raise or lower the signal;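 further: background control endpoint measuring basal TAL promoter reporter mRNA not a specific factor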
In short: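 Readout: reporter mRNA, fluorescence by CE. System: HepG2, transient multi-reporter transfection, endogenous TF activity. Exposure: 24 h. Analysis: bidirectional, DMSO-normalized; background control.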

[9] = ATG_TGFb_CIS: Attagene CIS-FACTORIAL HepG2 Assay for human Transforming Growth Factor (TGF) (AID 2282967); details: HepG2 Attagene CIS TGFb reporter, mRNA transcription; actives raise or lower the signal
In short: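 Multiplexed cis-reporter HepG2 system, 24 h treatment; mRNA induction read by fluorescence after RT-PCR and CE; DMSO negative control, bidirectional curve fitting.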

[10] = ATG_VDRE_CIS: Attagene CIS-FACTORIAL HepG2 Assay for human Vitamin D Receptor Element (VDRE) (AID 2282968); details: HepG2 VDRE cis-reporter transcription, actives raise or lower the signal
In short: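 Reporter mRNA induction, quantified by capillary electrophoresis of fluorescently labelled RT-PCR products, was read 24 h after dosing HepG2 cells carrying transiently transfected cis-regulated reporter units; gain or loss relative to DMSO.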

[11] = target: Nuclear receptor subfamily 1 group I member 3 (Homo sapiens) (UniProt Q14994); test: ATG_CAR_TRANS: Attagene TRANS-FACTORIAL HepG2 Assay for human Constitutive Androstane Receptor (CAR) (AID 2282969; active means hit-call score of the fitted dose curve at least 0.9, where 1 is the maximum;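 further: activators raise reporter mRNA above DMSO so AC50 marks induction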); details: HepG2 Attagene TRANS-FACTORIAL CAR reporter
In short: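 Readout is reporter mRNA induction, quantified by fluorescent primer extension and capillary electrophoresis after RT-PCR. Cells were HepG2 transiently carrying chimeric NR-Gal4 constructs with GAL4-UAS reporters, treated for 24 h; activity scored upward from DMSO.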

[12] = target: Steroid hormone receptor ERR1 (Homo sapiens) (UniProt P11474); test: ATG_ERRa_TRANS: Attagene TRANS-FACTORIAL HepG2 Assay for human Estrogen-Related Receptor alpha (ERRa) (AID 2282971; active means hit-call score of the fitted dose curve at least 0.9, where 1 is the maximum); details: HepG2 Attagene TRANS reporter, ERRa transactivation
In short: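 HepG2 cells were transiently transfected with multiple GAL4-UAS reporter units, then dosed with compound for 24 h. Total RNA was reverse-transcribed, reporter cDNA PCR-amplified and fluorescently labelled, and fragments resolved by capillary electrophoresis; induction was compared with DMSO.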

[13] = target: X-box-binding protein 1 (Homo sapiens) (UniProt P17861); test: ATG_Xbp1_CIS: Attagene CIS-FACTORIAL HepG2 Assay for human X-box Binding Protein 1 (XBP1) (AID 2282972); details: HepG2 XBP1 cis-element reporter, Attagene multiplex; actives raise or lower the signal
In short: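 HepG2 cells transiently transfected with multiple cis-element reporter units report endogenous TF activity; 24 h exposure, then reporter mRNA measured by RT-PCR, 6-FAM labelling, HpaI digestion and capillary electrophoresis. Bidirectional fitting versus DMSO.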

[14] = ATG_M_19_TRANS: Attagene TRANS-FACTORIAL HepG2 Assay for M19 Transcription Factor (Internal Marker) (AID 2282974; active means hit-call score of the fitted dose curve at least 0.9, where 1 is the maximum); details: HepG2 Attagene TRANS-FACTORIAL M19 internal marker reporter
In short: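 Reporter mRNA induction was measured in transfected HepG2 cells 24 h after dosing. Endpoint fitted upward relative to DMSO and serves as a background control within the multiplexed TRANS panel.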

[15] = target: Glucocorticoid receptor (Homo sapiens) (UniProt P04150); test: ATG_GR_TRANS: Attagene TRANS-FACTORIAL HepG2 Assay for human Glucocorticoid Receptor (GR) (AID 2282978; active means hit-call score of the fitted dose curve at least 0.9, where 1 is the maximum;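 further: activators score as hits since higher reporter transcript over DMSO is fitted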); details: HepG2 Attagene TRANS GR reporter, mRNA transcription
In short: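 Reporter transcript levels, detected by fluorescence after RT-PCR and capillary electrophoresis, served as the endpoint. HepG2 cells bearing transfected GAL4-UAS reporters responsive to NR-GAL4 chimeras were incubated with compound 24 h; DMSO defined baseline.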

[16] = ATG_TCF_b_cat_CIS: Attagene CIS-FACTORIAL HepG2 Assay for human T-Cell-Factor with beta-catenin (TCF/b-cat) (AID 2282965); details: HepG2 TCF/beta-catenin cis-reporter transcription, actives raise or lower the signal
In short: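 Endogenous transcription factor activity is captured through cis-promoter reporter constructs transiently introduced into human HepG2 liver cells. Induced reporter mRNA is measured after 24 h and fitted bidirectionally relative to DMSO.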

[17] = target: Estrogen-related receptor gamma (Homo sapiens) (UniProt P62508); test: ATG_ERRg_TRANS: Attagene TRANS-FACTORIAL HepG2 Assay for human Estrogen-Related Receptor gamma (ERRg) (AID 2282977; active means hit-call score of the fitted dose curve at least 0.9, where 1 is the maximum;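 further: hits increase reporter signal over DMSO so potencies reflect activators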); details: HepG2 Attagene TRANS reporter, ERRg transactivation
In short: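 Transfect HepG2 with multiple GAL4-UAS reporter transcription units; dose chemicals 24 h; isolate RNA, reverse-transcribe with oligo(dT), PCR-amplify, label with 6-FAM, digest with HpaI; size fragments by capillary electrophoresis. DMSO serves as negative control.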

[18] = target: Estrogen receptor (Homo sapiens) (UniProt P03372); test: ATG_ERa_TRANS: Attagene TRANS-FACTORIAL HepG2 Assay for human Estrogen Receptor alpha (ERa) (AID 2282970; active means hit-call score of the fitted dose curve at least 0.9, where 1 is the maximum); details: HepG2 Attagene TRANS ERa GAL4 reporter, mRNA
In short: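 Transactivation via ERa-Gal4 chimera in HepG2; 24 hour incubation; reporter mRNA detected by fluorescence RT-PCR and capillary electrophoresis.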

[19] = ATG_GAL4_TRANS: Attagene TRANS-FACTORIAL HepG2 Assay for GAL4 (Internal Marker) (AID 2282976; active means hit-call score of the fitted dose curve at least 0.9, where 1 is the maximum); details: HepG2 Attagene TRANS GAL4 internal marker reporter
In short: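 Fluorescence from capillary electrophoresis of labelled RT-PCR products quantifies reporter mRNA induction after 24 h dosing of HepG2 cells carrying transfected GAL4-UAS reporter transcription units. Vehicle DMSO serves as baseline.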

Measured: AC50

Chain of Estrogen-related receptor gamma (Homo sapiens) (P62508 whole entry, looked up, the tested form may be a part): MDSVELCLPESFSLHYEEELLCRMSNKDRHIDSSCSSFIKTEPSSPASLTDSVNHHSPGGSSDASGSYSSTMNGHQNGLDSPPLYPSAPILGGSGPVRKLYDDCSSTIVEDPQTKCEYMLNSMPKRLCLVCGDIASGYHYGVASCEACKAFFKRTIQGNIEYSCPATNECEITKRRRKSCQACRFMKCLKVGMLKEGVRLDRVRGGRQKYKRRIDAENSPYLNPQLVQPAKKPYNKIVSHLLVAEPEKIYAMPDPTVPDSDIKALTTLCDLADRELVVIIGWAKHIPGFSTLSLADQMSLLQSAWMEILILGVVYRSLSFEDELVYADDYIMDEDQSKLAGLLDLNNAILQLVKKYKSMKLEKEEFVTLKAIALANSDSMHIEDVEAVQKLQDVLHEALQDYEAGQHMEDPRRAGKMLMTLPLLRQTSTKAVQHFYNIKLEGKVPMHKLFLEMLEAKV
Chain of X-box-binding protein 1 (Homo sapiens) (P17861 whole entry, looked up): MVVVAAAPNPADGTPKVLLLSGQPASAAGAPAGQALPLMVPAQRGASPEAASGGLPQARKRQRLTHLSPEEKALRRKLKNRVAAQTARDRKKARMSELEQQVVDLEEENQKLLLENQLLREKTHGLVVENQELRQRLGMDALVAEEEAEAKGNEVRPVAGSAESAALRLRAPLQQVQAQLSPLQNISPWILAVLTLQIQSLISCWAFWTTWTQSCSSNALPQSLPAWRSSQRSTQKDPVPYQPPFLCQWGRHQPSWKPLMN
Chain of Glucocorticoid receptor (Homo sapiens) (P04150 whole entry, looked up, the tested form may be a part): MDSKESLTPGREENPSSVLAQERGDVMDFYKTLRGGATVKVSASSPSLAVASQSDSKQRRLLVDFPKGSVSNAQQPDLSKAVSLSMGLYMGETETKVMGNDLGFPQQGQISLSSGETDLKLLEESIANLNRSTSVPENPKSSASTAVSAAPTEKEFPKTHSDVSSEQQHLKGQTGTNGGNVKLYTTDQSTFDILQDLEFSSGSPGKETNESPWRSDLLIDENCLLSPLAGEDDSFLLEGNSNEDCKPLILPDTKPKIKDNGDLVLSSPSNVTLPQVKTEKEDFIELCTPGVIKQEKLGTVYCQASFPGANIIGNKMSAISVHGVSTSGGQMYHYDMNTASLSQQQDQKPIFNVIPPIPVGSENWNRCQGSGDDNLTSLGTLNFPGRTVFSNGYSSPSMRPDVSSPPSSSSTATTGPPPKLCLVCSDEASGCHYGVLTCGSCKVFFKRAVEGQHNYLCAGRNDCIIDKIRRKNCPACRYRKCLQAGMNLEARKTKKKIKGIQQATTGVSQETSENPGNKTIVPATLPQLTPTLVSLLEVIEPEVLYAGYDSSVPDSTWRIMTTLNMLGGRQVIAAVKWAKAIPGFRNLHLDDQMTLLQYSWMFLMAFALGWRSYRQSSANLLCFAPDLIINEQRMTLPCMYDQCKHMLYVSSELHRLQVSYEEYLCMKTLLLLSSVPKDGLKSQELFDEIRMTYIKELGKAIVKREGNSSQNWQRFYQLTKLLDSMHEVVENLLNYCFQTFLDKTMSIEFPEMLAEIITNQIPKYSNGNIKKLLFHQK
Chain of Transcription factor Sp1 (Homo sapiens) (P08047 whole entry, looked up): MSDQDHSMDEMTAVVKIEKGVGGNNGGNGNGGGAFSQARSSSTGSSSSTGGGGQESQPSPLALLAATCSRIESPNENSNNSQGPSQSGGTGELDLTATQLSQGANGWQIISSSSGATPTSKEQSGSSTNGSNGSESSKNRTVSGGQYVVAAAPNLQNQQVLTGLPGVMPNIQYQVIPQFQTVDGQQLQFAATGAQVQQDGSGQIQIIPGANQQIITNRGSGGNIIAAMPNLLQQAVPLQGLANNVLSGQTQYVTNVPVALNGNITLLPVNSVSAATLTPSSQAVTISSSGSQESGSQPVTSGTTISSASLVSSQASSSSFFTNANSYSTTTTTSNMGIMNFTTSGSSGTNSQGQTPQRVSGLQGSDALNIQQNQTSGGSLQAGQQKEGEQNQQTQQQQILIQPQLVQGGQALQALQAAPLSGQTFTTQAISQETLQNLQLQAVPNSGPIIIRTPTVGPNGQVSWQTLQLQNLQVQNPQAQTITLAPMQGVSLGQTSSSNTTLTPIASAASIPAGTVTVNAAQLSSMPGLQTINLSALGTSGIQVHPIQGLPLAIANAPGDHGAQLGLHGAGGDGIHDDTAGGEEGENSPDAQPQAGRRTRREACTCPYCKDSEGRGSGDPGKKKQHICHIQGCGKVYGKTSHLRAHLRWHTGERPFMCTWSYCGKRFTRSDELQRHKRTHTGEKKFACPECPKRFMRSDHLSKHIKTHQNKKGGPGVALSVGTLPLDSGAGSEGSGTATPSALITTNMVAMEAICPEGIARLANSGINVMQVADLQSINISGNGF
Chain of Nuclear receptor subfamily 1 group I member 3 (Homo sapiens) (Q14994 whole entry, looked up, the tested form may be a part): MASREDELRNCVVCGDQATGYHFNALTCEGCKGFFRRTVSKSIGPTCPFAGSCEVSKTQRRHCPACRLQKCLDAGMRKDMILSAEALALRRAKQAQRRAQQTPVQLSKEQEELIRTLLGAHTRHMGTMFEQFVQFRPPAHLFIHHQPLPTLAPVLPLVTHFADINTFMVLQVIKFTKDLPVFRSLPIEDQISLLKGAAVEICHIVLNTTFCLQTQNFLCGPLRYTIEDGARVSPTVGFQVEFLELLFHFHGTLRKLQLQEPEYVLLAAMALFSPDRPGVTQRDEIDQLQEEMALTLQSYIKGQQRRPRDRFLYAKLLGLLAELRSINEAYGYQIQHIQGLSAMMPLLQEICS
Chain of Signal transducer and activator of transcription 3 (Homo sapiens) (P40763 whole entry, looked up): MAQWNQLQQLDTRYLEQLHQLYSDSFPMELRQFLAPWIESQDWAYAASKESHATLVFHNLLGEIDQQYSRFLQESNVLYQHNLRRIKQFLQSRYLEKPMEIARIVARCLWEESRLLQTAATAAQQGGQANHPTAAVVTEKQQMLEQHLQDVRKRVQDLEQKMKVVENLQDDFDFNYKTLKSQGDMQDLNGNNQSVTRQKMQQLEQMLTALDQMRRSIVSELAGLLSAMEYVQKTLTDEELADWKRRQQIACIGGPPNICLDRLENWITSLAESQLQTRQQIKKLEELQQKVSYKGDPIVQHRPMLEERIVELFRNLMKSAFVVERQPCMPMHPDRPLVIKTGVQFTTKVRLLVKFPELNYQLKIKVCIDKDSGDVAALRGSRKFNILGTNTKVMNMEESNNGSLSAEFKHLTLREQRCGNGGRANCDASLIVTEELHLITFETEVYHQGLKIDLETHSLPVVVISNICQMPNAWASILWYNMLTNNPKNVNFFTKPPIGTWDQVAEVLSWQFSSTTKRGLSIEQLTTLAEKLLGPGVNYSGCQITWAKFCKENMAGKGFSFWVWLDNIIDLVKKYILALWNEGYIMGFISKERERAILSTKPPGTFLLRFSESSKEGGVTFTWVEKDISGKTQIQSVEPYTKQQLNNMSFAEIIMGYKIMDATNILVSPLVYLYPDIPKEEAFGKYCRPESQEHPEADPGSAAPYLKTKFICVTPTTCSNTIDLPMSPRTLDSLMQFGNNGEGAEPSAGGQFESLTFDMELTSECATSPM
Chain of Steroid hormone receptor ERR1 (Homo sapiens) (P11474 whole entry, looked up, the tested form may be a part): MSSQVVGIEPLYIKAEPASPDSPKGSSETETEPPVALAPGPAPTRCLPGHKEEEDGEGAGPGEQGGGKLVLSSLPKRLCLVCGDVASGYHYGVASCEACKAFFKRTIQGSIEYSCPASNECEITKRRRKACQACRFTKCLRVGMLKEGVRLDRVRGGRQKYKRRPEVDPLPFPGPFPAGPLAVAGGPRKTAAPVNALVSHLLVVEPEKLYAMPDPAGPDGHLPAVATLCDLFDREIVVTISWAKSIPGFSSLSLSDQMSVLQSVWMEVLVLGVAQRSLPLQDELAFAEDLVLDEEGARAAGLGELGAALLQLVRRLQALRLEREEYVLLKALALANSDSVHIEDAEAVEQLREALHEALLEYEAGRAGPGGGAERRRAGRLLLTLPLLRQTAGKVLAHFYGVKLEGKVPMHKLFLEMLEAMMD
Chain of Estrogen receptor (Homo sapiens) (P03372 whole entry, looked up, the tested form may be a part): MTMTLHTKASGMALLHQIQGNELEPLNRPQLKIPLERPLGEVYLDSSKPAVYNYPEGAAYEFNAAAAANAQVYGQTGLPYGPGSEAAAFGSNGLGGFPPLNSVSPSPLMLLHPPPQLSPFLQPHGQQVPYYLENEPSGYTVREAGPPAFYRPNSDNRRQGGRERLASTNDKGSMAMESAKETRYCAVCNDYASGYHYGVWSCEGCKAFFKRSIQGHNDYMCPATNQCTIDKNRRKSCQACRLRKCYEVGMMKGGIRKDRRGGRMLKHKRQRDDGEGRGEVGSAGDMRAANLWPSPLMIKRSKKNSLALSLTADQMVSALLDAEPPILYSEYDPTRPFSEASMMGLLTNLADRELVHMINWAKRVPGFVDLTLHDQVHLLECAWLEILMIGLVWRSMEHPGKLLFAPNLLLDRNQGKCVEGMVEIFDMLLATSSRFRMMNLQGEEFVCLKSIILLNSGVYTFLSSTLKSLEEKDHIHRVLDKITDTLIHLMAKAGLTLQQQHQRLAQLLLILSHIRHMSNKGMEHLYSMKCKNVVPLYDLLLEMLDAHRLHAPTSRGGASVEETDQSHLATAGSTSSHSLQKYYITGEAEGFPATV

Nc1ccc([N+](=O)[O-])cc1
inactive: [1] | [2] | [3] | [4] | [5] | [6] | [7] | [8] | [9] | [10] | [11] | [12] | [13] | [14] | [15]

CC(C)(C)OOC(C)(C)CCC(C)(C)OOC(C)(C)C
inactive: [2] | [3] | [6] | [7] | [16] | [8] | [9] | [10] | [11] | [12] | [13] | [17]
active: [1] 8.34 µM | [4] 177 µM | [5] 38 µM

Cc1ccc(N=C=O)cc1N=C=O
inactive: [1] | [2] | [3] | [4] | [5] | [6] | [7] | [16] | [8] | [9] | [10] | [13] | [17]

CC(C)COC(=O)c1ccccc1C(=O)OCC(C)C
inactive: [3] | [4] | [5] | [6] | [8] | [9] | [18] | [14] | [15]
active: [1] 26.1 µM | [2] 44.3 µM | [7] 56.4 µM | [13] 65.8 µM

CCCSC(=O)N(CCC)CCC
active: [1] 27.1 µM
inactive: [2] | [3] | [4] | [5] | [6] | [7] | [8] | [9] | [10] | [11] | [13] | [19] | [15]

CCC[CH2][Sn]([Cl])([CH2]CCC)[CH2]CCC
inactive: [1] | [2] | [3] | [5] | [6] | [8] | [9] | [14]
active: [4] 0.412 µM | [7] 0.698 µM | [10] 0.412 µM | [13] 0.639 µM | [15] 1.24 µM

[Cl-].[Cl-].[Hg+2]
inactive: [1] | [2] | [3] | [4] | [6] | [7] | [16] | [8] | [9] | [10] | [13] | [14]
active: [5] 51 µM

CCC(C)c1ccc(O)cc1 (configuration not stated)
inactive: [2] | [3] | [4] | [6] | [7] | [16] | [8] | [9] | [11] | [14] | [19] | [17] | [15]
active: [1] 26.5 µM | [5] 163 µM | [13] 51.8 µM

From PubChem BioAssay (EPA / NIEHS)
